Results as given in PubChem BioAssay (NCI).
About 83,000 compounds went through this panel and 20% of them were active in at least one assay; those are over-represented in the sample as a whole.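 Cells were grown in 96-well plates and exposed to the test compound at a single concentration for 48 hours; results are reported as percent growth, with values below 10 considered active.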 Activity calls are given as the source filed them.

test system: NCI/ADR-RES ovarian; experiment: NCI-60 one-dose screen, 48 h (100 = growth as untreated, 0 = no growth, -100 = all killed); details: 10 µM unless noted
Description: Growth inhibition of the NCI/ADR-RES human […] tumor cell line is measured as a screen for anti-cancer activity. Cells are grown in 96 well plates and exposed to the test compound for 48 hours. Compounds are tested at a single concentration, which is 10^-5 M for most compounds. The reported endpoint is percent growth (GI% or GIPRCNT), where numbers from 0 - 100% represent growth inhibition, and numbers from -100% - 0 represent cell death. For example, a value of 40 represents 60% growth inhibition. A value of 0 means no net growth occurred over the course of the experiment. A value of -40 indicates 40% of cells at the beginning of the experiment died by the end of the experiment. A value of -100 means all cells are dead at the end of the experiment.
NCI-60 Human Tumor Cell Lines Screen was performed using the standard one-dose NCI protocol, which is described in more detail at https://dtp.cancer.gov/discovery_development/nci-60/default.htm.
Compounds with GIPRCNT values below 10 were considered active. Activity score was based on GIPRCNT using the following formula: […]
Score is 0 for GIPRCNT values of 100 or above, 50 for GIPRCNT values of 0, and 100 for GIPRCNT values of -100.

Question: `C/C(=C(/c1ccccc1)c1ccc(N2C(=O)c3cccc4c(NCc5ccccc5)ccc(c34)C2=O)cc1)c1ccccc1` was tested. Which growth did it give?
Answer: 97.9% (inactive)

Question: For `COc1cc2ncnc(Nc3ccc(OCc4cccc(F)c4)c(Cl)c3)c2cc1NC(=O)C1CCCC1`, which growth is on record?
Answer: 71.6% (inactive)

Question: With `COc1ccc(-c2nc3ncccn3c2-c2nc3ccc(Br)cc3[nH]2)cc1` as the compound, how does the growth read?
Answer: 87.3% (inactive)

Question: With `Cc1ccc(Cc2cnc(NC(=O)/C=C/c3cccc(C)c3)s2)cc1` as the compound, how does the growth read?
Answer: -36.5% (active)

Question: Which growth does the source give for `CC/C=C\C[C@H]1CC=C2C(=O)C=C[C@@H]2CC=CCCCC(=O)O[C@@H](CCCCC)CC=C2C(=O)C=C[C@@H]2CC=CCCCC(=O)O[C@@H](CCCCC)CC=C2C(=O)C=C[C@@H]2CC=CCCCC(=O)O[C@@H](CCCCC)CC=C2C(=O)C=C[C@@H]2CC=CCCCC(=O)O1` here?
Answer: 92.6% [7.9 µM] (inactive)

Question: Which growth does the source give for `N#Cc1cnc2cc(OC[C@@H](O)CO)c(NC(=O)CC3CSSC3)cc2c1Nc1ccc(OCc2cccc(F)c2)c(Cl)c1` here?
Answer: 85.9% (inactive)

Question: With `COc1cccc(-c2nn(-c3ccccc3)cc2-c2ccnc(NCCNS(=O)(=O)c3ccc(C(F)(F)F)cc3)c2)c1` as the compound, how does the growth read?
Answer: 16.9% (inactive)

Question: For `COc1ccc(/C=C(\C#N)c2cc3ccccc3n2S(C)(=O)=O)cc1`, which growth is on record?
Answer: 60.1% (inactive)

Question: `CN(CSc1ccc(Cl)cc1)c1ccc(CSc2ccc(Cl)cc2)cc1` was tested. Which growth did it give?
Answer: 91.7% (inactive)

Question: For `C#Cc1cccc(NC(=O)C2CCCN(C(=O)CCl)C2)c1` (stereo not given), which growth is on record?
Answer: 93.2% [8.25 µM] (inactive)

Question: For `OCC(CO)(CCl)CCl`, which growth is on record?
Answer: 99% (inactive)

Question: For `CC1=NN(c2ccc(S(=O)(=O)O)cc2Cl)C(=O)C1`, which growth is on record?
Answer: 98.9% (inactive)

Question: With `COc1cc2c(cc1-c1c(C)noc1C)ncc1nc(C3CC3)n([C@H](C)COC(F)F)c12` as the compound, how does the growth read?
Answer: 40.1% (inactive)

Question: `COc1ccc(C(=O)/C=C/c2cc(-c3cc(OC)c(OC)c(OC)c3)n[nH]2)cc1OC` was tested. Which growth did it give?
Answer: 15% (inactive)

Question: Which growth does the source give for `CC(=O)c1c(C)[nH]c(-c2nc3ccc(N4CCN(C)CC4)cc3[nH]2)c1-c1ccc(N(C)C)cc1` here?
Answer: 34.2% (inactive)

Question: How did the growth turn out when `COC(=O)[C@]12CC[C@@H](C)[C@H](C)[C@@H]1C1=CC[C@@H]3[C@@]4(C)C[C@@H](OC(C)=O)[C@H](O)[C@@](C)(CO)[C@@H]4[C@H](O)C[C@@]3(C)[C@]1(C)CC2` was run?
Answer: -67.6% (active)

Question: For `Cn1cc(-c2csc(-c3cn(CCCN4CCCCC4)c4ccc(Br)cc34)n2)c2cccnc21`, which growth is on record?
Answer: 19.9% (inactive)

Question: For `Cc1cc(N2CCN(C)CC2)nc(N(CCNc2ccnc3cc(Cl)ccc23)Cc2ccco2)n1`, which growth is on record?
Answer: 38.7% (inactive)

Question: With `Cc1ccc(-c2nc3ccc(Cl)cc3c(=O)n2N2C(=O)CSC2c2ccccc2Cl)cc1` (stereo not given) as the compound, how does the growth read?
Answer: 70.6% (inactive)

Question: How did the growth turn out when `CCOC(=O)N1CCN(CCCCOc2ccc(C(C)(C)CC)cc2)CC1` was run?
Answer: 88.2% (inactive)

Question: Which growth does the source give for `COc1cc2[nH]c(C(=O)c3cc(OC)c(OC)c(OC)c3)c(N)c2cc1C#CCO` here?
Answer: 37.8% (inactive)

Question: How did the growth turn out when `O=C1OC(c2ccc(Cl)c(Cl)c2)=C/C1=C/c1cccc([N+](=O)[O-])c1` was run?
Answer: 104% (inactive)

Question: How did the growth turn out when `COc1ccc2c3c(c4ccccc4cc13)C(=O)N(CCN(C)CCN)C2=O` was run?
Answer: -7.12% (active)

Question: How did the growth turn out when `Cc1csc(Nc2nc(-c3cccc(Br)c3)nc(C(Cl)(Cl)Cl)n2)n1` was run?
Answer: 60.4% (inactive)

Question: With `Brc1ccc(Cn2nnnc2-c2ccn(-c3ccccc3)n2)cc1` as the compound, how does the growth read?
Answer: 27.5% (inactive)

Question: For `CC(=O)O[C@H]1CC[C@@]2(C)[C@@H](CC[C@@H]3[C@@H]2CC(=O)[C@@]2(C)[C@H]3C[C@@H](C3CCCC3=O)[C@@H]2C(C)=O)C1` (stereo not given in full), which growth is on record?
Answer: 104% (inactive)

Question: `NC(N)=N/N=C/c1ccc(-c2ccc(-c3ccc(Cl)cn3)s2)cc1` was tested. Which growth did it give?
Answer: 50.8% (inactive)

Question: With `Nc1nc2c(c(=O)[nH]1)C(c1ccc3c(c1)OCO3)C=C(C(=O)O)N2` (stereo not given) as the compound, how does the growth read?
Answer: 109% (inactive)

Question: `Cc1cccc(C)c1NC(=O)CSC(=S)N1CCCCC1` was tested. Which growth did it give?
Answer: 103% (inactive)

Question: Which growth does the source give for `Oc1cccc2oc(=S)[nH]c12` here?
Answer: 102% (inactive)

Question: How did the growth turn out when `N#Cc1cnc2cc(OC[C@@H](O)CO)c(NC(=O)C3CCCC3)cc2c1Nc1ccc(OCc2cccc(F)c2)c(Cl)c1` was run?
Answer: 63.3% (inactive)

Question: For `C[C@H]1[C@@H]2[C@H]3CC[C@@H]4[C@@]5(C)Cc6c([nH]c7ccccc67)C(C)(C)[C@@H]5CC[C@@]4(C)[C@]3(C)CC[C@]23CO[C@]1(C)[C@@H](C(=O)/C=C/c1ccccn1)C3`, which growth is on record?
Answer: 100% (inactive)

Question: How did the growth turn out when `Cn1cc(-c2nc(-c3cn(C)c4ncccc34)cs2)c2ccccc21` was run?
Answer: 8.77% (active)

Question: `COc1ccc(CCN2C(=O)C(C)(C)SC2=S)cc1OC` was tested. Which growth did it give?
Answer: 100% (inactive)

Question: `COc1ccc2c(c1)c(-c1nc(-c3cn(C)c4ncccc34)cs1)cn2CCCN1CCCCC1` was tested. Which growth did it give?
Answer: 69.5% (inactive)

Question: `N#CCCCCCn1c2ccccc2c2c3[nH]c(=O)[nH]c(=O)c3c3c4ccccc4n(CCCCCC#N)c3c21` was tested. Which growth did it give?
Answer: 89.4% (inactive)

Question: How did the growth turn out when `CC(C)=CCC/C(C)=C/CC/C(C)=C/CC/C(C)=C/CSC[C@H](NC(=O)CCCCCN1CCN(C)CC1)C(=O)NC1CCCCC1` was run?
Answer: 86.9% (inactive)

Question: With `COC(=O)c1cc(=O)nc(N/N=C/c2ccc(C)cc2)s1` as the compound, how does the growth read?
Answer: 106% (inactive)

Question: How did the growth turn out when `Cc1[c-]onc1C.Cc1[c-]onc1C.[Ag].[Ag].[NH-]S(=O)(=O)c1ccc(N=Nc2cc(N=Nc3ccc(S([NH-])(=O)=O)cc3)c3c(NC(=O)C(Cl)Cl)cccc3c2OC(=O)C(Cl)Cl)cc1` was run?
Answer: 96.9% (inactive)

Question: For `N#CC1=C(N)Oc2c(c(N)nn2-c2ccccc2)C1c1ccc(Cl)cc1Cl` (stereo not given), which growth is on record?
Answer: 100% (inactive)
